Assay outcomes (PubChem BioAssay)
In the library only some 2.8% were active in any assay of this set; here they are far more common.
pAkt inh: HTS Assay for Inhibitors of Akt Phophorylation: Primary Screen; Neuro2A IGF-stimulated pAkt S473 HTRF, 20 min; active compounds read low; activity change, % for hits at 50 µM; 360,000 compounds, 0.32% hits; in the data active = activity change below about -80%; inconclusive = mostly about -51% to -80%
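Neuro2A cells (4,500/well, DMEM with 0.5% FBS) were treated with compound at a single 50 µM final concentration, stimulated with 6 nM IGF for 20 min at 37 °C, and lysed. Phospho-Akt Ser473 was read by HTRF as 665/615 ratio ×10^4.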
LDHA block: qHTS assay for inhibitors of human lactate dehydrogenase | L-lactate dehydrogenase A chain (Homo sapiens), P00338 | purified LDHA, NADH/diaphorase-resazurin fluorescence; active compounds read low | activity change, % (values are at about 110 or 230 µM) | 480,000 compounds, 0.15% hits; in the data active = activity change below about -30%; inconclusive = mostly about -25% to -30%
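Remaining NADH was detected by diaphorase (0.133 mg/mL) converting 37 µM resazurin to fluorescent resorufin, read at 0 and 20 minutes. The preceding 5-minute room-temperature reaction used 2 nM LDHA, 0.2 mM sodium pyruvate and 0.06 mM NADH at pH 7.4.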
DRD3 agonist: qHTS of D3 Dopamine Receptor Agonist: qHTS; D(3) dopamine receptor (Homo sapiens), P35462; D3R DiscoveRx beta-arrestin cells, luminescence, 90 min; max activation, %; 410,000 compounds, 0.58% hits; in the data active = max activation above about 30%
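Cells at 1500/well, incubated overnight, then treated with pinned compounds (dopamine as control) for 90 min at 37 degrees C. DiscoveRx reagent added for 30 - 60 minutes at room temperature; luminescence read.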
PI4K2A block: qHTS for small molecular inhibitors of PI4K2A. Phosphatidylinositol 4-kinase type 2-alpha (Homo sapiens), Q9BTU6. purified PI4K2A, ADP-Glo luminescence, 1 h; active compounds read low. activity change, negative = inhibition, % at 76.9 µM. 420,000 compounds, 0.13% hits; in the data active = activity change below about -50%; inconclusive = mostly about -30% to -49%
Target sequence (Q9BTU6 whole entry, looked up): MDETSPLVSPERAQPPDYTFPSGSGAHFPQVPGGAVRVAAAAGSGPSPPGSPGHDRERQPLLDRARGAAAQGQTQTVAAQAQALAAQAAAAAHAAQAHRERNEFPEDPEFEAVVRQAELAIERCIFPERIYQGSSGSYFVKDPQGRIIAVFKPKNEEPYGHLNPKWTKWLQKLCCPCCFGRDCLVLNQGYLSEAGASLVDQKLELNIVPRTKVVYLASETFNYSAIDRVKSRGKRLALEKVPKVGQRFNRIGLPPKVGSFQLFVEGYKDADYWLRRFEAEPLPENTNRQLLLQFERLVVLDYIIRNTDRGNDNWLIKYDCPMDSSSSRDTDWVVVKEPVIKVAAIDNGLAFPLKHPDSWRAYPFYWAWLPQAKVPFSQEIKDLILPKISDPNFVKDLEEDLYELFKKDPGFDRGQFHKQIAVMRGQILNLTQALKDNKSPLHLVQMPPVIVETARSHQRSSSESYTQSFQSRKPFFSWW
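PI4K2A activity was measured by ADP-Glo luminescence: enzyme (4 ug/mL stock) and phosphatidylinositol (1.2 mM stock) in Tris pH 7.5/MgCl2/EGTA/Triton X-100 buffer were reacted with ATP (300 microM stock) for one hour at ambient temperature.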
DRD3 antagonist: qHTS of D3 Dopamine Receptor Antagonist: qHTS; D(3) dopamine receptor (Homo sapiens), P35462; D3R cells, DiscoveRx beta-arrestin luminescence, antagonist mode; active compounds read low; max response, negative = inhibition, %; 360,000 compounds, 2.5% hits; AID 652054, 2013; in the data active = max response below about -50%; inconclusive = no clear call, values can overlap the other calls
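Cells plated overnight at 1500 cells/well, then exposed to library compounds with dopamine controls for 90 minutes at 37 degrees C. DiscoveRx reagent added for 30–60 minutes at room temperature; luminescence read, quantitative HTS format.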
RGS4 inhibitor: Inhibitors of Regulator of G Protein Signaling (RGS) 4: qHTS. Transcreener GDP fluorescence polarization, RGS4-accelerated GTP hydrolysis. Potency, µM (titrated, usually from 114 µM), actives largely listed as inhibitors. Regulator of G-protein signaling 4 (Homo sapiens), P49798. AID 504845, 2011. 390,000 compounds, 0.039% hits; active = well fitted inhibition curve with a large enough effect; inconclusive = small, poorly fitted or top-dose-only effect; inactive = no such curve, though single readings can be large or run the other way; note: nearly all actives have a fitted effect of over 75% in size
Target sequence (P49798 whole entry, looked up): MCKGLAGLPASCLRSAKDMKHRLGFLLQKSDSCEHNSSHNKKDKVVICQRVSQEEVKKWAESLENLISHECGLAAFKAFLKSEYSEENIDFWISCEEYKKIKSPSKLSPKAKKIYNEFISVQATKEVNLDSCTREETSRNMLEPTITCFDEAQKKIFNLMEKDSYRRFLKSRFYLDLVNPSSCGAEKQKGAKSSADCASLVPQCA
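MLSMR compounds (23 nl, pin-transferred) preincubated 10 min at room temperature with a 500nM (2x) first reagent, then RGS4 at 900nM (2x) plus Transcreener GDP mix added; fluorescence polarization (620/688 nm) read before and after 90 min at 30 °C.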
Hits are given with their value; 0 = inactive; ? = inconclusive; - = no result given; [ ] = another dose, or the depositor's remark.

SMILES	pAkt inh	LDHA block	DRD3 agonist	PI4K2A block	DRD3 antagonist	RGS4 inhibitor
COP(=O)(OC)c1nc(-c2ccc(C(C)(C)C)cc2)oc1NCc1ccco1	-	0	-	-	-	-
COc1ccc(C2=CC3=C(Br)C(=O)C(C)(OC(=O)c4cccs4)C(=O)C3=CO2)cc1 (centres undefined)	0	0	0	0	-55	?
COc1ccc2c(c1)C1(Nc3ccccc3-c3nc4ccccc4n31)C(=O)N2C (centres undefined)	0	0	0	0	?	0
O=S(=O)(NCC1CC1)c1cccc(S(=O)(=O)N2CCCC2)c1	-112%	0	0	0	0	0
Cc1n[nH]c(C)c1/C=C/C(=O)c1ccc(Br)cc1	-	0	-	-	-	-
CC(=O)c1ccccc1NCC(=O)Nc1ccccc1	-	0	-	-	-	-
Cc1cc(-c2nn(-c3ccccc3F)cc2CN2CCCC(O)C2)c(C)s1 (centres undefined)	0	0	0	0	0	0
O=C(C[n+]1ccc2ccccc2c1)c1ccc2ccc3ccccc3c2c1	0	0	0	0	-78.0	-
O=C(Nc1ccc(S(=O)(=O)N2CCCC2)cc1)C1=COCCO1	-	0	-	-	-	-
O=C(/C(=C\c1ccccc1F)c1nc2ccccc2o1)c1ccccc1	-	0	-	-	-	-
C=CCN1CCN(C(=O)c2oc3ccccc3c2C)CC1	0	0	0	0	-61	0
Cc1c(C(=O)N2CCN(Cc3cccs3)CC2)oc2ccccc12	0	0	0	0	-79	0
C[C@H]1[C@H](c2ccccc2)C[C@@H](C(=O)O)C1(C)C	0	0	32	0	0	0
CCCCCNc1nc(N2CCCC2)c2c(c1C#N)CCN(C)C2	0	0	0	0	-66	0
COc1ccc2cc(/C=C(/C#N)c3nc4ccccc4[nH]3)ccc2c1	-	0	-	-	-	-
CC(C)c1ccc(NC(=O)C2CC(=O)NC(N3CCN(c4ccccc4)CC3)=N2)cc1 (centres undefined)	-	0	-	-	-	-
CC(C)CNC(=O)CSc1nc2scc(-c3ccccc3)c2c(=O)[nH]1	0	0	48	0	0	0
Cc1ccc(S(=O)(=O)Nc2cc(C(=O)NCCN3CCCC3)ccc2N2CCCCC2)cc1	-	0	0	0	-51.1	0
CCOCCOC(=O)COc1ccc2c(=O)c(-c3ccc(OC)c(OC)c3)c(C(F)(F)F)oc2c1	-	0	-	-	-	-
CC(Nc1ccc(Cl)cc1)c1cc(Cl)ccc1O (centres undefined)	0	0	0	0	-55	0
Cc1nn(C)c(C)c1S(=O)(=O)N1CCCC(C(=O)N2CCN(c3ccc(Cl)cc3)CC2)C1 (centres undefined)	-107%	0	0	0	0	0[11.4 µM]
COc1ccc(/C=C2/CCC(CN3CCOCC3)C2=O)cc1 (centres undefined)	0	0	0	0	-67	?
CCOC(=O)c1nn(C23CC4CC(CC(C4)C2)C3)c2c1C(=O)N(c1ccc(C)cc1)C2=O	-109.5%	0	0	0	0	0
O=C(/C=C/c1c(F)cccc1F)c1cc2ccccc2o1	-	0	-	-	-	-
Cc1ncoc1C(=O)NC1CCCc2c1cnn2-c1cc(F)cc(F)c1 (centres undefined)	0	0	0	0	0	-
SMILES	pAkt inh	LDHA block	DRD3 agonist	PI4K2A block	DRD3 antagonist	RGS4 inhibitor
O=C(NC1CCCCC1)NC1CCN(CC(=O)N2CCOCC2)CC1	-107%	0	0	0	0	0
COCCn1c(Cc2ccc(OC)c(OC)c2)n[nH]c1=S	-	0	-	-	-	-
Cc1nn(C)c(=S)n1-c1ccc(Cl)cc1	0	0	0	0	-52	0
O=C1Nc2ccccc2N(O)N1c1cc(-c2cccc(Cl)c2)no1	0	0	0	0	0	0
COc1ccc(C(=O)NC(=S)Nc2ccccc2F)cc1	0	0	0	0	0	0
O=C(COc1ccccc1)OCC(=O)c1ccc2c(c1)OCO2	-	0	-	-	-	-
CCCOc1ccc(C2CC(=O)Nc3c2c(=O)nc(SCc2ccc(F)cc2)n3C)cc1 (centres undefined)	-	0	-	-	-	-
O=[N+]([O-])c1cc(/C=N/n2c(-c3cccnc3)n[nH]c2=S)ccc1Cl	0	0	0	0	0	?
CC(C)(C)n1nnnc1C(c1ccccc1)N1CCN(C/C=C/c2ccccc2)CC1 (centres undefined)	0	0	0	0	-57	-
CNC(=S)N/N=C1\C(=O)c2cccc3cccc1c23	0	0	0	0	-55	0
COc1ccc2oc(C(=O)N3CCN(C/C=C/c4ccccc4)CC3)c(C)c2c1	0	0	30.3	0	0	0
Cc1ccc(NS(=O)(=O)c2ccc(N/N=C/c3ccc([N+](=O)[O-])o3)c([N+](=O)[O-])c2)c(C)c1	-	0	-	-	-	-
Cc1ccc2c(c1)c(=O)c(S(=O)(=O)c1ccc(C)c(C)c1)cn2CC(=O)Nc1ccccc1	-	0	38	0	-	0
O=C(CSc1nc2ccccc2o1)Nc1ccc(N2CCOCC2)cc1	-94%	0	0	0	0	0
CNC(=O)NC(=S)NC(=O)c1ccc(OC)cc1	0	0	0	0	-72.2	0
COc1ccc2nc(-c3ccccc3)nc(SCC(=O)NCC3CCCO3)c2c1 (centres undefined)	0	0	32.5	0	0	0
O=C(NCCN1CCN(Cc2ccccc2)CC1)C1c2ccccc2C(=O)N2CCc3ccccc3C12 (centres undefined)	0	0	0	0	?	0
CCOC(=O)c1sc(C)nc1C	-	0	-	-	-	-
Cn1ccnc1C(=O)c1ccc(NC(=O)C(=O)NC2CCCCC2)cc1	-	0	-	-	-	-
Cc1nc(C)c(C(=O)OC(C)C(=O)C23CC4CC(CC(C4)C2)C3)s1 (centres undefined)	-	0	-	-	-	-
Cc1c(Nc2cc(Cl)c3nonc3c2[N+](=O)[O-])c(=O)n(-c2ccccc2)n1C	0	0	0	?	-101	?
Cc1c(CN2CCN(c3cccc(C(F)(F)F)c3)CC2)c(=O)n(-c2ccccc2)n1C	0	0	0	0	-76.2	0
CN(C)CCNC(=O)C(c1ccccc1)c1ccccc1	0	0	0	0	0	0
COc1ccc(C(CNC(=O)c2cccc(NS(=O)(=O)c3ccc(C)c(F)c3)c2)N(C)C)cc1 (centres undefined)	0	0	0	0	-59	0
